Binding signal data for 5 sequences are collected here from paper PMC11006913.

Holding throughout (assay): PBM; 200 nM protein, PBS
Common to all, as to conditions: dsDNA, one strand shown

Experiment [1] concerns the target T1, PAX4 (Homo sapiens, UniProt O43316 9-242, R200K).
T1 sequence: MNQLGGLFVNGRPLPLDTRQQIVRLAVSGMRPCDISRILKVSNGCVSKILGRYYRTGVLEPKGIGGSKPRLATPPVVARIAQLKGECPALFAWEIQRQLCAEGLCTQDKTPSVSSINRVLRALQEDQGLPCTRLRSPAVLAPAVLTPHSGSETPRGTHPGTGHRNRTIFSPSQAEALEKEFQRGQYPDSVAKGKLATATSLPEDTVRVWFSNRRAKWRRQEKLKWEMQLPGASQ

Experiment [2] has as its target T2, PAX4 (Homo sapiens, UniProt O43316 9-242).
T2 sequence: T1 sequence with K192R

Experiment [3] addresses HOXD13 (Homo sapiens, UniProt P35453 263-343, T313R).
The target in experiment [4] is T3, PAX4 (Homo sapiens, UniProt O43316 9-242, R200Q).
T3 sequence: T1 sequence with K192Q

The target of experiment [5] is HOXD13 (Homo sapiens, UniProt P35453 263-343).
Chain of HOXD13 (Homo sapiens, UniProt P35453 263-343) (P35453 263-343): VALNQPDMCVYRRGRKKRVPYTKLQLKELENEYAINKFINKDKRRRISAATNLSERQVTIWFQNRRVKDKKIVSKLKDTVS
For experiment [6], the target named is T4, PAX4 (Homo sapiens, UniProt O43316 9-242, F177V).
T4 sequence: T1 sequence with F169V, K192R

In experiment [7] the target is T5, PAX4 (Homo sapiens, UniProt O43316 9-242, F177Y).
T5 sequence: T1 sequence with F169Y, K192R

Experiment [8] deals with HOXD13 (Homo sapiens, UniProt P35453 263-343, T313A).
Chain of HOXD13 (Homo sapiens, UniProt P35453 263-343, T313A) (P35453 263-343 T313A): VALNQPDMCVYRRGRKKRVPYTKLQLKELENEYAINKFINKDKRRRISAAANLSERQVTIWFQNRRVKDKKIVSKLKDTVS
Experiment [9] deals with T6, PAX4 (Homo sapiens, UniProt O43316 9-242, R227W).
T6 sequence: T1 sequence with K192R, R219W

The target of experiment [10] is HOXA2 (Homo sapiens, UniProt O43364 129-215, R185T).
Chain of HOXA2 (Homo sapiens, UniProt O43364 129-215, R185T) (O43364 129-215 R185T): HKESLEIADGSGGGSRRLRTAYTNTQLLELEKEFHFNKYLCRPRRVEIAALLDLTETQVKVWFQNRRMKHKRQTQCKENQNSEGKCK
The target of experiment [11] is ALX3 (Homo sapiens, UniProt O95076 139-225, N203Q).
Chain of ALX3 (Homo sapiens, UniProt O95076 139-225, N203Q) (O95076 139-225 N203Q): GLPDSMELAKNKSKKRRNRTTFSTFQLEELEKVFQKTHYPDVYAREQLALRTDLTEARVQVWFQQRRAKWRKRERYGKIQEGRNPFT
For experiment [12], the target named is T7, NKX2-6 (Homo sapiens, UniProt A6NCS4 118-204).
T7 sequence: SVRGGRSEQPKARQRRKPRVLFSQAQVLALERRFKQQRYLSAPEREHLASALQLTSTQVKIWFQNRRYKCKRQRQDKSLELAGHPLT

For experiment [13], the target named is HOXA2 (Homo sapiens, UniProt O43364 129-215, R185K).
Chain of HOXA2 (Homo sapiens, UniProt O43364 129-215, R185K) (O43364 129-215 R185K): as the sequence (O43364 129-215 R185T) above, with T57K counted along it
The target in experiment [14] is ALX3 (Homo sapiens, UniProt O95076 139-225).
Chain of ALX3 (Homo sapiens, UniProt O95076 139-225) (O95076 139-225): as the sequence (O95076 139-225 N203Q) above, with Q65N counted along it
In experiment [15] the target is ALX3 (Homo sapiens, UniProt O95076 139-225, L168Q).
Chain of ALX3 (Homo sapiens, UniProt O95076 139-225, L168Q) (O95076 139-225 L168Q): as the sequence (O95076 139-225 N203Q) above, with L30Q, Q65N counted along it
Experiment [16] has as its target T8, NKX2-6 (Homo sapiens, UniProt A6NCS4 118-204, F151L).
T8 sequence: T7 sequence with F34L

In experiment [17] the target is ALX3 (Homo sapiens, UniProt O95076 139-225, L168V).
Chain of ALX3 (Homo sapiens, UniProt O95076 139-225, L168V) (O95076 139-225 L168V): as the sequence (O95076 139-225 N203Q) above, with L30V, Q65N counted along it
Experiment [18] addresses HOXA2 (Homo sapiens, UniProt O43364 129-215, Y150S).
In experiment [19] the target is ALX3 (Homo sapiens, UniProt O95076 139-225, N203S).
Chain of ALX3 (Homo sapiens, UniProt O95076 139-225, N203S) (O95076 139-225 N203S): as the sequence (O95076 139-225 N203Q) above, with Q65S counted along it
Experiment [20] concerns the target HOXA2 (Homo sapiens, UniProt O43364 129-215).

Numbering of substitutions follows the chain as printed.

Chain of HOXA2 (Homo sapiens, UniProt O43364 129-215) (O43364 129-215): as the sequence (O43364 129-215 R185T) above, with T57R counted along it
Chain of HOXA2 (Homo sapiens, UniProt O43364 129-215, Y150S) (O43364 129-215 Y150S): as the sequence (O43364 129-215 R185T) above, with Y22S, T57R counted along it
Chain of HOXD13 (Homo sapiens, UniProt P35453 263-343, T313R) (P35453 263-343 T313R): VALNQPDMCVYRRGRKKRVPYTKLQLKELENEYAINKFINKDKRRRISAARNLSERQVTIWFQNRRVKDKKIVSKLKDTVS

With GCCCCACC, the binding signal in the experiment with PAX4 [1] is 9.5 upbm affinity estimate (log intensity, higher = more binding, comparable within an allelic series); with PAX4 [2], 9.33 upbm affinity estimate (log intensity, higher = more binding, comparable within an allelic series); with HOXD13 [3] it was 9.66 upbm affinity estimate (log intensity, higher = more binding, comparable within an allelic series); with PAX4 [4], 9.38 upbm affinity estimate (log intensity, higher = more binding, comparable within an allelic series); with HOXD13 [5] it was 9.74 upbm affinity estimate (log intensity, higher = more binding, comparable within an allelic series); with PAX4 [6] it was 9.19 upbm affinity estimate (log intensity, higher = more binding, comparable within an allelic series). Further, the binding signal with PAX4 [7] is 9.3 upbm affinity estimate (log intensity, higher = more binding, comparable within an allelic series); with HOXD13 [8], 9.8 upbm affinity estimate (log intensity, higher = more binding, comparable within an allelic series); in the experiment with PAX4 [9] it was 9.4 upbm affinity estimate (log intensity, higher = more binding, comparable within an allelic series).
In the case of CGGTACCG, the binding signal is 9.38 upbm affinity estimate (log intensity, higher = more binding, comparable within an allelic series) with PAX4 [1]; 9.43 upbm affinity estimate (log intensity, higher = more binding, comparable within an allelic series) with PAX4 [2]; 7.62 upbm affinity estimate (log intensity, higher = more binding, comparable within an allelic series) with HOXA2 [10]; 7.72 upbm affinity estimate (log intensity, higher = more binding, comparable within an allelic series) in the experiment with ALX3 [11]; 9.13 upbm affinity estimate (log intensity, higher = more binding, comparable within an allelic series) with NKX2-6 [12]; 9.37 upbm affinity estimate (log intensity, higher = more binding, comparable within an allelic series) in the experiment with PAX4 [4]. Besides, the binding signal in the experiment with HOXA2 [13] was 10.4 upbm affinity estimate (log intensity, higher = more binding, comparable within an allelic series); with PAX4 [6], 9.37 upbm affinity estimate (log intensity, higher = more binding, comparable within an allelic series); with ALX3 [14], 7.9 upbm affinity estimate (log intensity, higher = more binding, comparable within an allelic series); with PAX4 [7], 9.28 upbm affinity estimate (log intensity, higher = more binding, comparable within an allelic series); in the experiment with ALX3 [15] it was 7.73 upbm affinity estimate (log intensity, higher = more binding, comparable within an allelic series); with NKX2-6 [16] it was 9.24 upbm affinity estimate (log intensity, higher = more binding, comparable within an allelic series). Moreover, the binding signal in the experiment with ALX3 [17] was 7.69 upbm affinity estimate (log intensity, higher = more binding, comparable within an allelic series); in the experiment with PAX4 [9], 9.32 upbm affinity estimate (log intensity, higher = more binding, comparable within an allelic series); with HOXA2 [18], 10.4 upbm affinity estimate (log intensity, higher = more binding, comparable within an allelic series); with ALX3 [19], 7.78 upbm affinity estimate (log intensity, higher = more binding, comparable within an allelic series); in the experiment with HOXA2 [20], 7.54 upbm affinity estimate (log intensity, higher = more binding, comparable within an allelic series).
As to CGGCTGAG, the binding signal with PAX4 [1] was 9.44 upbm affinity estimate (log intensity, higher = more binding, comparable within an allelic series); with PAX4 [2], 9.36 upbm affinity estimate (log intensity, higher = more binding, comparable within an allelic series); with ALX3 [11] it was 7.73 upbm affinity estimate (log intensity, higher = more binding, comparable within an allelic series); with PAX4 [4], 9.42 upbm affinity estimate (log intensity, higher = more binding, comparable within an allelic series); with PAX4 [6], 9.34 upbm affinity estimate (log intensity, higher = more binding, comparable within an allelic series); with ALX3 [14] it was 7.82 upbm affinity estimate (log intensity, higher = more binding, comparable within an allelic series). Moreover, the binding signal in the experiment with PAX4 [7] is 9.23 upbm affinity estimate (log intensity, higher = more binding, comparable within an allelic series); with ALX3 [15] it was 7.79 upbm affinity estimate (log intensity, higher = more binding, comparable within an allelic series); with ALX3 [17], 7.77 upbm affinity estimate (log intensity, higher = more binding, comparable within an allelic series); with PAX4 [9] it was 9.35 upbm affinity estimate (log intensity, higher = more binding, comparable within an allelic series); with ALX3 [19], 7.7 upbm affinity estimate (log intensity, higher = more binding, comparable within an allelic series).
Consider GTACGTAA, for which the binding signal was 10.4 upbm affinity estimate (log intensity, higher = more binding, comparable within an allelic series) in the experiment with PAX4 [1]; 10.6 upbm affinity estimate (log intensity, higher = more binding, comparable within an allelic series) with PAX4 [2]; 10.6 upbm affinity estimate (log intensity, higher = more binding, comparable within an allelic series) with PAX4 [4].
Consider GAGCAGGC, for which the binding signal with PAX4 [1] was 9.17 upbm affinity estimate (log intensity, higher = more binding, comparable within an allelic series); with PAX4 [2], 9.18 upbm affinity estimate (log intensity, higher = more binding, comparable within an allelic series); in the experiment with HOXA2 [10] it was 7.17 upbm affinity estimate (log intensity, higher = more binding, comparable within an allelic series); in the experiment with PAX4 [4] it was 9.24 upbm affinity estimate (log intensity, higher = more binding, comparable within an allelic series); with HOXA2 [13] it was 10.1 upbm affinity estimate (log intensity, higher = more binding, comparable within an allelic series); with PAX4 [6], 9.28 upbm affinity estimate (log intensity, higher = more binding, comparable within an allelic series). Moreover, the binding signal with PAX4 [7] is 9.26 upbm affinity estimate (log intensity, higher = more binding, comparable within an allelic series); with PAX4 [9], 9.32 upbm affinity estimate (log intensity, higher = more binding, comparable within an allelic series); with HOXA2 [18], 10.5 upbm affinity estimate (log intensity, higher = more binding, comparable within an allelic series); with HOXA2 [20], 7.04 upbm affinity estimate (log intensity, higher = more binding, comparable within an allelic series).
